# “And” between values parts separate entries of the source, which are not always exact repeats. Equal values may be shown once. Results filed as inconclusive are left out. A structure can be active in one record and inactive in another. The source made the active and inactive calls. Calls come from the whole dose curve; as a rule, active = well fitted cell-killing curve with a large enough effect in the repeat runs; inconclusive = weak or mixed curves, or effect the other way; inactive = flat fitted curve, though single readings scatter.
# Test: qHTS RealTime-Glo MT Cell Viability Assay in HEK293 cells - 40 hour (AID 1224874); note: nearly all actives have a fitted effect of over 50% in size
# Conditions: RealTime-Glo luminescence; max response: stronger effect = lower value
# Source text: U.S. Tox21 Program National Center for Advancing Translational Sciences [NCATS] NIH Chemical Genomics Center [NCGC] U.S. Environmental Protection Agency [EPA] National Institutes of Environmental Health Sciences [NIEHS] National Toxicology Program [NTP] U.S. Food and Drug Administration [FDA] Tox21 Assay Overview: Measure of cell viability is critical in the cell-base assay. Analysis of cell viability is necessary for the characterization of cell responses to cytotoxic drugs and environmental stress. A RealTime-Glo MT Cell Viability Assay to monitor cell viability in real time of continues cell culture during 40 hours of compound treatment was used to screen Tox21 10K library compounds in Hek293 cells. The RealTime-Glo MT Cell Viability Assay is a nonlytic, homogeneous, bioluminescent method to measure cell viability in real time using a simple, plate-based method. The assay involves adding NanoLuc luciferase and a cell-permeant prosubstrate to cells in culture. Viable cells reduce the proprietary prosubstrate to generate a substrate for NanoLuc luciferase. This substrate diffuses from cells into the surrounding culture medium, where it is rapidly used by the NanoLuc Enzyme to produce a luminescent signal. The signal correlates with the number of viable cells, making the assay well suited for cytotoxicity studies.
# Tox21 Assay Protocol Summary: The mixture of Hek293 cell suspension and reagents were dispensed at 600cells/6 ul/well in 1536-well tissue culture treated black solid bottom plates using a Multidrop dispenser. After the assay plates were incubated at a 37 C/5% CO2 incubator for 5 hours, 23 nL of compounds dissolved in DMSO, positive and negative controls was transferred to the assay plate by a pintool work station. The plates were incubated at 37 C for 40 hours. The luminescence intensity were measured at 0h, 8h, 16h, 24h, 32h and 40h time points using ViewLux plate reader during compound treatment.
# % is set by controls: 0 for no effect and ±100 for the full control effect; potency is the fitted concentration of half-maximal effect.
SMILES,max response,Potency
CC1CC(=O)O1 (stereo not given),4.47% (inactive) and -6.16% (inactive),–
O=NN1CCOCC1,-0.852% (inactive),1.95 µM (active)
Brc1ccc(Br)cc1,1.04% (inactive) and 3.61% (inactive),–
Nc1ncn[nH]1,-0.91% (inactive) and 1.15% (inactive),–
Clc1ccccc1-c1nnc(-c2ccccc2Cl)nn1,-1.79% (inactive) and -6.1% (inactive),–
NC(=O)CN1CCCC1=O,3.12% (inactive) and 0.0955% (inactive),–
CC(C)=CC1C(C(=O)OCN2C(=O)C3=C(CCCC3)C2=O)C1(C)C (stereo not given),2.99% (inactive),–
[Cl-].[Cl-].[Cl-].[Fe+3],0.374% (inactive),–
CS(=O)(=O)NC(=O)c1cc(Oc2ccc(C(F)(F)F)cc2Cl)ccc1[N+](=O)[O-],9.57% (inactive) and 9.32% (inactive),–
COc1ccc(C=O)cc1OC,1.59% (inactive) and -6.52% (inactive),–
CC(C)(O)C(=O)Nc1ccc([N+](=O)[O-])c(C(F)(F)F)c1,–,22.3 µM (active) and 17.9 µM (active)
ClC(Cl)(Cl)Br,-0.387% (inactive) and 6.81% (inactive),–
Cn1c(-c2ccccc2)cc(-c2ccccc2)[n+]1C,–,9.75 µM (active) and 21.9 µM (active)
C[N+](C)(C)CC(=O)O,5.5% (inactive) and 7.98% (inactive),–
CC(C)(O)C#N,1.12% (inactive) and 7.67% (inactive),–
C=CC(=O)OCC(CC)(COC(=O)C=C)COC(=O)C=C,–,3.56 µM (active) and 9.77 µM (active)
Oc1ccc(Cl)cc1Cl,3.11% (inactive),–
COc1ccc(CO)cc1,11.4% (inactive) and -15.8% (inactive),–
CC(C)(C#N)N=NC(C)(C)C#N,5.82% (inactive) and -2% (inactive),–

SMILES,max response,Potency
CC(C)(c1ccccc1)c1ccc(O)cc1,–,43.3 µM (active) and 27.5 µM (active)
O=C1C(Cl)=C(Cl)C(=O)c2ccccc21,–,5.51 µM (active) and 6.92 µM (active)
CCC/C=N/O,-8.66% (inactive) and 0.163% (inactive),–
Cc1ccc(N=CN(C)C=Nc2ccc(C)cc2C)c(C)c1,-1.79% (inactive),43.8 µM (active) and 43.6 µM (active)
CCCCSP(=O)(SCCCC)SCCCC,-17.8% (inactive) and -14.6% (inactive),–
COP(=S)(OC)Oc1ccc(S(=O)(=O)N(C)C)cc1,-18.5% (inactive) and -16.7% (inactive),–
ClC(Cl)=C(Cl)C(Cl)=C(Cl)Cl,3.65% (inactive) and 8.28% (inactive),–
CCOS(=O)(=O)OCC,6.05% (inactive),–
CC1(C)Cc2cccc(O)c2O1,1.32% (inactive) and -0.986% (inactive),–
O=[N+]([O-])c1ccc(Cl)c([N+](=O)[O-])c1,–,9.92 µM (active) and 12.3 µM (active)
CCCCOC(=O)COC(=O)c1ccccc1C(=O)OCCCC,-1.67% (inactive) and 1.98% (inactive),–
Clc1ccc(C(Cl)(Cl)Cl)cc1,-12.2% (inactive) and -12.9% (inactive),–
O=[N+]([O-])c1ccc(Nc2ccccc2)cc1,–,27.8 µM (active) and 21.9 µM (active)
N#CCCCCC#N,1.71% (inactive) and 10.7% (inactive),–
O=S(=O)(O)C(F)(F)C(F)(F)C(F)(F)C(F)(F)C(F)(F)C(F)(F)C(F)(F)C(F)(F)F,-24.5% (inactive) and 0.151% (inactive),–
CC(C)=CC1C(C(=O)OCc2cccc(Oc3ccccc3)c2)C1(C)C (stereo not given),-1.31% (inactive) and -6.07% (inactive),–
COP(=S)(OC)Oc1ccc(Sc2ccc(OP(=S)(OC)OC)cc2)cc1,5.12% (inactive),–
O=C(O)CF,2.85% (inactive) and 14% (inactive),–
CCNc1nc(Cl)nc(NC(C)(C)C#N)n1,-8.64% (inactive) and -8.88% (inactive),–

# From PubChem BioAssay (Tox21)
